The record followed here is PubChem BioAssay.

A number with no mark means an inactive call. For some assays here: Entries with a potency or affinity are not part of this list. Activity calls are given as the source filed them. Unless noted, no rule for the calls is given here.

Assay [1] in a line: antimalarial activity against Dd2 strain (AID 2302;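 active = growth inhibition above 50% at the single 2 µM test dose, taken to imply half-maximal potency below 2 µM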;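 also: 0% = DMSO untreated growth and 100% = chloroquine plus artemisinin killed control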). The settings on record: P. falciparum Dd2 in RBCs, LDH growth readout, 72 h; at 2 µM; stronger effect = higher value.
A short description of assay [2]: HepG2 cytotoxicity, primary screen, cytotoxicity control for P. falciparum antimalarial project, cell-based, ATP luminescence (AID 2303;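 active = inhibition above 50%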;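 also: 0% = DMSO wells and 100% = digitonin-killed cells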). Particulars: HepG2 viability, 24-48 h, at 10 µM, stronger effect = higher value.
In assay [3] the target is L-lactate dehydrogenase (Plasmodium falciparum (isolate CDC / Honduras)) (UniProt Q27743). The assay can be described thus: PfLDH activity inhibition – cell lysate, 3D7 strain, counter-screen for P. falciparum growth inhibition project (AID 2304).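 Also: 0% = vehicle and 100% = reference inhibitor.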 The settings on record: P. falciparum 3D7 crude extract, LDH APAD/NBT absorbance; at 2 µM; stronger effect = higher value. For orientation: The purpose of a counterscreen is to sort out artefacts and off-target activity.
Chain of L-lactate dehydrogenase (Plasmodium falciparum (isolate CDC / Honduras)) (Q27743 whole entry, looked up): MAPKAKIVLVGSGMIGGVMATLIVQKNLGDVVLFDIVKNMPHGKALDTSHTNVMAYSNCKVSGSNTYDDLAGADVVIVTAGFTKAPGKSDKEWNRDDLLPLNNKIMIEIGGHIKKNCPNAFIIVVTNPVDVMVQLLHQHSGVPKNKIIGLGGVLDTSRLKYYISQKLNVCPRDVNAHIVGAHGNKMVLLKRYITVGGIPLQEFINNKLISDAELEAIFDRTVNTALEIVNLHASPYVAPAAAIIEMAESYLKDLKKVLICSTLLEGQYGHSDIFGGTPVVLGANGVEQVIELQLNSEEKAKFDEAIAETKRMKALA

The nature of assay [4]: inhibition of 3D7 malaria parasite growth – strain 3D7 (AID 2306).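 Also: 0% = DMSO wells and 100% = chloroquine plus artemisinin control wells.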 The settings on record: P. falciparum 3D7 erythrocytic growth, LDH absorbance, 72 h; at 2 µM; stronger effect = higher value.
Assay [5] addresses Calcium-dependent protein kinase 1 (Plasmodium falciparum (isolate 3D7)) (UniProt P62344). The assay can be described thus: PfCDPK1 kinase inhibitors, biochemical, TCAMS library (AID 1159585; cut-off not given, nearly all actives have IC50 up to about 0.98 µM;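 also: inhibitors leave more ATP so luminescence rises with inhibition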). Particulars: recombinant PfCDPK1, Kinase-Glo ATP depletion luminescence. In general terms: Kinase-Glo measures the ATP left after a reaction by luminescence.
The target of assay [6] is Plasmodium falciparum protein kinase 6 (PK6, PF3D7_1337100) (UniProt Q8IDW1). As to the kind of experiment: PfPK6 kinase inhibitors, biochemical, TCAMS library (AID 1159586). The settings on record: recombinant PfPK6, Kinase-Glo ATP depletion luminescence.
Chain of Plasmodium falciparum protein kinase 6 (PK6, PF3D7_1337100) (Q8IDW1 1-305): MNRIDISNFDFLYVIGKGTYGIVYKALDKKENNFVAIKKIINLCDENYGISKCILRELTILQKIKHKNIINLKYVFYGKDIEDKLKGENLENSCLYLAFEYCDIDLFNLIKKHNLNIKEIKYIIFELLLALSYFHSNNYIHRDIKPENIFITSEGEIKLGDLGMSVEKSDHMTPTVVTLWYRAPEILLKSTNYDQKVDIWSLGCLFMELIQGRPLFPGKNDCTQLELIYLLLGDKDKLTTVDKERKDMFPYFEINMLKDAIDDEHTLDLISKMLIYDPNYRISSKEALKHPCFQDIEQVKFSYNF
The target of assay [7] is Protein kinase 7 (PK7), Plasmodium falciparum 3D7 (PF3D7_0213400) (UniProt Q7YTF7). The assay can be described thus: inhibition of Plasmodium PK7 catalytic activity – biochemical, TCAMS antimalarial set, Kinase-Glo luminescence (AID 1159587). The settings on record: recombinant PfPK7, Kinase-Glo ATP depletion luminescence.
Chain of Protein kinase 7 (PK7), Plasmodium falciparum 3D7 (PF3D7_0213400) (Q7YTF7 1-343): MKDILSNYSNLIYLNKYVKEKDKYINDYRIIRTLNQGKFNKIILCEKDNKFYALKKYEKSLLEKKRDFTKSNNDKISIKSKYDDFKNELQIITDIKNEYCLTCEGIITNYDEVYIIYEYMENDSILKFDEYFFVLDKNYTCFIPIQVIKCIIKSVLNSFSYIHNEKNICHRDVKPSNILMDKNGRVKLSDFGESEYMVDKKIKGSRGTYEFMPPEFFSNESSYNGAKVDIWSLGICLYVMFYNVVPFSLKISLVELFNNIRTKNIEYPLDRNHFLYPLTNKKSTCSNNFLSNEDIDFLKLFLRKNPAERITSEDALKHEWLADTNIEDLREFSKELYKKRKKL
The target in assay [8] is Calcium-dependent protein kinase 4 (Plasmodium falciparum (isolate 3D7)) (UniProt Q8IBS5). As to the kind of experiment: PfCDPK4 kinase inhibitors, biochemical, TCAMS library (AID 1159588; cut-off not given, nearly all actives have IC50 up to about 0.91 µM). The settings on record: recombinant PfCDPK4, Kinase-Glo ATP depletion luminescence.
Chain of Calcium-dependent protein kinase 4 (Plasmodium falciparum (isolate 3D7)) (Q8IBS5 whole entry, looked up): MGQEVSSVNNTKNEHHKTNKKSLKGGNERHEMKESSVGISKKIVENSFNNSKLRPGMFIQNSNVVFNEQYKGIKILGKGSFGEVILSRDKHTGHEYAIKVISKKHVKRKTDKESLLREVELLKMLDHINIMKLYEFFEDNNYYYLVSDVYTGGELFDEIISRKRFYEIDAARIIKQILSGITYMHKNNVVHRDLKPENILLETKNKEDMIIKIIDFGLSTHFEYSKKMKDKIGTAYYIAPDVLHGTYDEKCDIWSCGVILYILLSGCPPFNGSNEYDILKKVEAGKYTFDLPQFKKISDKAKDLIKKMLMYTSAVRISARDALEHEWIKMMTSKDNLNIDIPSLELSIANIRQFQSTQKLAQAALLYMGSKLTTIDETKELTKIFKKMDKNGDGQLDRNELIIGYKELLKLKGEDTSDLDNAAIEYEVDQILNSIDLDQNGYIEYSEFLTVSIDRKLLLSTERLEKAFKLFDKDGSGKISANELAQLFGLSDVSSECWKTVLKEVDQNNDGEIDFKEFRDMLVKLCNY

Chain of Calcium-dependent protein kinase 1 (Plasmodium falciparum (isolate 3D7)) (P62344 whole entry, looked up): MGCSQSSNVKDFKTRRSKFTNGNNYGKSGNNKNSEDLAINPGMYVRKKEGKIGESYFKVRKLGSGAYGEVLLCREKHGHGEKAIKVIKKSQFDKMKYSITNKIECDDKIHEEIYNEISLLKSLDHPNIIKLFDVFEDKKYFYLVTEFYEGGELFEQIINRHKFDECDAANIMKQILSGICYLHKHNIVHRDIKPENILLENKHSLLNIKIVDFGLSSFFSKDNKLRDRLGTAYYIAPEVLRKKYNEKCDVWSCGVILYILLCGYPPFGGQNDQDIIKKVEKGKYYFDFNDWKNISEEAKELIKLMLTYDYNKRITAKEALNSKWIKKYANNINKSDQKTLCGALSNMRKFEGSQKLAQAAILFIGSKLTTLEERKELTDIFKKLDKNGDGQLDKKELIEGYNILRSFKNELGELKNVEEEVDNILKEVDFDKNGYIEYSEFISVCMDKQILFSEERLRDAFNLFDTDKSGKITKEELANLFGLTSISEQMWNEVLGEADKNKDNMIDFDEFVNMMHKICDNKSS

The term inhibition denotes the drop in the measured response relative to a control, in per cent. As to `FC(F)(F)c1cccnc1N1CCC(Nc2nc3ccc(Cl)cc3[nH]2)CC1`, the growth inhibition in assay [1] was 39%; in assay [4] it was 93% (active). The inhibition in assay [2] was 32%; in assay [3], -2%. Moreover, the outcome in assay [5], in assay [6], in assay [7] and in assay [8] was inactive.
For `O=C(/C=C/c1ccc(Cl)c(Cl)c1)NCCCCCN1CCCC(CCCNC(=O)Nc2ccc(C(F)(F)F)cc2)C1` (configuration not stated), the growth inhibition was 48% in assay [1] and 101% (active) in assay [4]. Also, the inhibition in assay [2] is 58% (active); in assay [3] it was -4%. For the same compound, the outcome in assay [5], in assay [6], in assay [7] and in assay [8] was inactive.
Take `c1ccc(COc2ccc(Cn3ccc(-c4ccc(-n5ccnc5)cc4)n3)cc2)cc1` (tested in a mixture with another compound): the growth inhibition in assay [1] is 67% (active); in assay [4] it was 94% (active). In addition, the figures for the inhibition in assay [2] and in assay [3] were 2% and -1%, respectively. Further, the outcome in assay [5], in assay [6], in assay [7] and in assay [8] was inactive.
For `CCOC(=O)c1ccc(NC(=O)Nc2ccc(-c3cccc(-c4nc5ccccc5[nH]4)c3)cc2)cc1`, the growth inhibition in assay [1] was 99% (active); in assay [4] it was 101% (active). The inhibition was 94% (active) in assay [2] and -4% in assay [3]. In addition, the result in assay [5], in assay [6], in assay [7] and in assay [8] was inactive.
